Here are results for 33 compounds from PubChem BioAssay (EPA / NIEHS).

The target of assay [1] is Cellular tumor antigen p53 (Homo sapiens) (UniProt P04637). Kind of assay: TOX21_p53_BLA_p2_ratio: Tox21 HCT-116 p53 Agonism Beta-lactamase Assay, Ratio, Phase 2 (AID 2283592). The method in brief: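 Ratio endpoint: beta-lactamase cleavage of CCF4-AM, blue (460 nm) over green (530 nm). HCT116 reporter line; 16 h treatment, 37C; substrate 2 h RT.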
Assay [2] is described as follows: TOX21_p53_BLA_p3_viability: Viability Assessment in the Tox21 HCT-116 p53 Agonism Beta-lactamase Assay, Phase 3 (AID 2283593).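 Also: cells exposed to compound for 16 h before reading.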 In outline:
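HCT-116 cells (4000/well) rested 5 h at 37C, then got DMSO compounds by pin tool (217-fold dilution) for 16 h at 37C, 5% CO2. After the bla read, CellTiter-Glo was added and luminescence read at 30 min, room temperature.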

Assay [3] addresses Cellular tumor antigen p53 (Homo sapiens) (UniProt P04637). As to the kind of experiment: TOX21_p53_BLA_p3_ratio: Tox21 HCT-116 p53 Agonism Beta-lactamase Assay, Ratio, Phase 3 (AID 2283596). The method in brief: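 Cells were seeded at 4000/well, rested 5 h at 37C, then dosed with DMSO compound solutions (217-fold dilution) for 16 h. CCF4-AM substrate was loaded for 2 h at room temperature, and the 460/530 nm emission ratio was fitted for gain of signal versus DMSO.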

The target is the same in assay [4]. Kind of assay: TOX21_p53_BLA_p5_ratio: Tox21 HCT-116 p53 Agonism Beta-lactamase Assay, Ratio, Phase 5 (AID 2283599). The method in brief:
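HCT-116 cells carrying a p53-inducible beta-lactamase reporter were seeded at 4000 cells/well and dosed after 5 h with compound in DMSO (217-fold dilution). After 16 h at 37C, CCF4-AM substrate was added for 2 h, and the 460/530 nm emission ratio was scored as gain-of-signal versus DMSO.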

A short description of assay [5]: TOX21_p53_BLA_p5_viability: Viability Assessment in the Tox21 HCT-116 p53 Agonism Beta-lactamase Assay, Phase 5 (AID 2283600). In outline:
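Luciferase-coupled ATP quantitation of cells treated for 16 h (37C, 5% CO2) with test chemicals delivered in DMSO via a 217-fold dilution; 4000 cells/well; reagent incubated 30 min at room temperature before luminescence reading.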

Assay [6] deals with Cellular tumor antigen p53 (Homo sapiens) (UniProt P04637). Kind of assay: TOX21_p53_BLA_p4_ratio: Tox21 HCT-116 p53 Agonism Beta-lactamase Assay, Ratio, Phase 4 (AID 2283601). The method in brief:
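HCT116 cells carrying an inducible beta-lactamase reporter were plated at 4000 cells/well, rested 5 h, then exposed to compounds in DMSO (217-fold dilution) for 16 h at 37C. CCF4-AM substrate was loaded 2 h at room temperature; 460/530 nm emission ratio scored gain-of-signal versus DMSO.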

Assay [7] is described as follows: TOX21_p53_BLA_p4_viability: Viability Assessment in the Tox21 HCT-116 p53 Agonism Beta-lactamase Assay, Phase 4 (AID 2283597).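 Also: hits lower the luminescence signal meaning cytotoxicity.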 In outline:
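Cytotoxicity was inferred from loss of CellTiter-Glo luminescence. HCT116 cells had been dosed with compounds after 5 h plating, incubated 16 h at 37C and 5% CO2, and exposed to the CCF4-AM substrate for 2 h.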

Structures are written as SMILES. Results filed as inconclusive are left out. The source made the active and inactive calls. The calls were made as follows: active = hit-call score of the fitted dose curve at least 0.9, where 1 is the maximum; inconclusive = response in the unintended direction; inactive = score below 0.9.

Chain of Cellular tumor antigen p53 (Homo sapiens) (P04637 whole entry, looked up): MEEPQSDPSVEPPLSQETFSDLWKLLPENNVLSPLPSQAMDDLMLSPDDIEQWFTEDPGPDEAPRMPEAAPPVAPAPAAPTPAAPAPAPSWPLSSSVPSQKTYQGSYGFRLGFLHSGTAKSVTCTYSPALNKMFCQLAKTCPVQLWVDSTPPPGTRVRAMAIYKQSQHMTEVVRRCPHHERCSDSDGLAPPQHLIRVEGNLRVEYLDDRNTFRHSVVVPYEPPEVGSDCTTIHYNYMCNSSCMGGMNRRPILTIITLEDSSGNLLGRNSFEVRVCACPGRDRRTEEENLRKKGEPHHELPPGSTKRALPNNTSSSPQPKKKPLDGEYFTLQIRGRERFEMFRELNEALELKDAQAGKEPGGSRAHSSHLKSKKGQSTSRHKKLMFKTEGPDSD

Take `c1ccc(CSCc2ccccc2)cc1`: the outcome in assay [1], in assay [2], in assay [3], in assay [4], in assay [5] and in assay [6] was inactive.
With `CC(=O)Oc1c(C)cc(OCC(O)CNC(C)C)c(C)c1C` (centres undefined), the result in assay [1], in assay [2], in assay [3], in assay [7] and in assay [6] was inactive.
For the compound `CCCCC(CC)CN` (centres undefined), the result in assay [1], in assay [2], in assay [3], in assay [7] and in assay [6] was inactive.
For the compound `CC(C)=O`, the result in assay [1], in assay [2], in assay [3], in assay [4], in assay [5] and in assay [6] was inactive.
As for `c1cnc2c(n1)CCCC2`, the result in assay [1], in assay [2], in assay [3], in assay [7] and in assay [6] was inactive.
`CC[C@H](C)[C@H](N)C(=O)O`: the result in assay [1], in assay [2], in assay [3] and in assay [4] was inactive.
As for `Cc1cccc(C)c1NC(=O)CC12CCCN1CCC2`, the outcome in assay [1], in assay [2], in assay [3], in assay [4], in assay [5] and in assay [6] was inactive.
Consider `CCSC(=O)N(CC)CC`, for which the outcome in assay [1], in assay [2], in assay [3] and in assay [4] was inactive.
On to `CC(=O)O[Si](C)(OC(C)=O)OC(C)=O`, for which the outcome in assay [1], in assay [2], in assay [3], in assay [7] and in assay [6] was inactive.
On to `CCc1cc(S(=O)(=O)O)c2cc(C(C)C)cccc1-2`, for which the outcome in assay [1], in assay [2], in assay [3], in assay [4], in assay [5] and in assay [6] was inactive.
Turning to `CC(C(=O)O)c1cccc(Oc2ccccc2)c1` (centres undefined), the result in assay [1], in assay [2], in assay [3], in assay [4], in assay [5] and in assay [6] was inactive.
As for `CCN(CC)CCNC(=O)COc1ccc(Cl)cc1`, the result in assay [1], in assay [2], in assay [3], in assay [7] and in assay [6] was inactive.
`O=C(NCN1CCOCC1)c1cnccn1`: the result in assay [1], in assay [2], in assay [3], in assay [4], in assay [5] and in assay [6] was inactive.
As to `O=C(Nc1ccc(/C=C/c2ccc(NC(=O)c3cc(S(=O)(=O)O)c4cccnc4c3O)cc2S(=O)(=O)O)c(S(=O)(=O)O)c1)c1cc(S(=O)(=O)O)c2cccnc2c1O`, the result in assay [1], in assay [2], in assay [3], in assay [4], in assay [5] and in assay [6] was inactive.
Take `COCC(C)OC(C)=O` (centres undefined): the result in assay [1], in assay [2], in assay [3], in assay [4] and in assay [5] was inactive.
For the compound `C[C@]1(Cn2ccnn2)[C@H](C(=O)O)N2C(=O)C[C@H]2S1(=O)=O`, the result in assay [1], in assay [2], in assay [3], in assay [4] and in assay [6] was inactive.
Consider `CO/N=C(\C(=O)N[C@@H]1C(=O)N2C(C(=O)O)=C(CSc3nc(=O)c(O)nn3C)CS[C@H]12)c1csc(N)n1`, for which the result in assay [1], in assay [2], in assay [3], in assay [4] and in assay [6] was inactive.
Turning to `C/C=C(\C)C=O`, the outcome in assay [1], in assay [2], in assay [3], in assay [4], in assay [5] and in assay [6] was inactive.
Consider `CO[Si](CCCCl)(OC)OC`, for which the result in assay [1], in assay [2], in assay [3], in assay [4] and in assay [6] was inactive.
`O=C(O)Cc1nn(Cc2ccc(Br)cc2F)c(=O)c2ccccc12`: the outcome in assay [1], in assay [2], in assay [3], in assay [4], in assay [5] and in assay [6] was inactive.
Turning to `CO/N=C(\C(=O)N[C@@H]1C(=O)N2C(C(=O)O)=C(CSc3cnns3)CS[C@H]12)c1csc(N)n1`, the outcome in assay [1], in assay [2], in assay [3], in assay [4] and in assay [6] was inactive.
Consider `Cc1cc(C(C)(C)C)cc(C)c1CC1=NCCN1`, for which the outcome in assay [1], in assay [2], in assay [3], in assay [4], in assay [5] and in assay [6] was inactive.
For `CCCCCCCCOCCC#N`, the result in assay [1], in assay [2], in assay [3], in assay [4], in assay [5] and in assay [6] was inactive.
Take `N#Cc1cc2ccccc2c2ccccc12`: the outcome in assay [1], in assay [2], in assay [3], in assay [4] and in assay [6] was inactive.
As for `Cc1cc2cc3c(C)cc(=O)oc3c(C)c2o1`, the result in assay [1], in assay [2], in assay [3], in assay [4] and in assay [6] was inactive.
As for `C#C[C@]1(OC(C)=O)CC[C@H]2[C@@H]3CCC4=CC(=O)CC[C@@H]4[C@H]3CC[C@@]21C`, the outcome in assay [1], in assay [2], in assay [3], in assay [4] and in assay [6] was inactive.
Regarding `CC(=O)OCC1=C(C(=O)O)N2C(=O)[C@@H](NC(=O)Cc3cccs3)[C@H]2SC1`, the result in assay [1], in assay [2], in assay [3], in assay [4], in assay [5] and in assay [6] was inactive.
As to `CC(=O)CC(=O)c1ccccc1`, the result in assay [1], in assay [2], in assay [3], in assay [4], in assay [5] and in assay [6] was inactive.
On to `CC(=O)N(CC(O)CN(C(C)=O)c1c(I)c(C(=O)NCC(O)CO)c(I)c(C(=O)NCC(O)CO)c1I)c1c(I)c(C(=O)NCC(O)CO)c(I)c(C(=O)NCC(O)CO)c1I` (centres undefined), for which the result in assay [1], in assay [2], in assay [3], in assay [4] and in assay [6] was inactive.
As for `O=C(O)[C@@H]1[C@H]2C[C@H]3c4[nH]c5ccccc5c4CCN3C[C@@H]2CC[C@@H]1O`, the result in assay [1], in assay [2], in assay [3], in assay [4] and in assay [6] was inactive.
On to `O=Cc1ccccc1[N+](=O)[O-]`, for which the AC50 in assay [1] is 70.6 µM (active); in assay [4] it was 68 µM (active). The result in assay [2], in assay [3], in assay [5] and in assay [6] was inactive.
In the case of `O=C1CC2(CCCC2)CC(=O)N1CCNCC1COc2ccccc2O1` (centres undefined), the outcome in assay [1], in assay [2], in assay [3], in assay [4], in assay [5] and in assay [6] was inactive.
`CC[N+](CC)(CC)CCOc1ccc(/C=C/c2ccccc2)cc1`: the result in assay [1], in assay [2], in assay [3], in assay [4], in assay [5] and in assay [6] was inactive.
